Measured values published in PubChem BioAssay AID488969 (Vanderbilt High Throughput Screening Facility, 2010).
In all, about 110,000 compounds were measured (“z-score”: median about -0.1, highest 2% from about 2 on). The list comes from a sample in which the highest values are over-represented; it also holds similar structures and randomly drawn compounds. Calls of active or inactive are those of the source.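 How the source made its calls: active means z-score in the third read window above 3 or below -3; inactive means the rest.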

Biological target: Metabotropic glutamate receptor 8 (Rattus norvegicus) (UniProt P70579)
Test: mGluR8 Gi/Go-coupled signaling modulation – cell-based, rat, thallium flux, HTS, primary screen (AID 488969)
Conditions: HEK293 rat mGluR8, GIRK (G protein-gated inwardly rectifying potassium channel) thallium flux, FluoZin2; at 10 µM; stronger effect = higher value; submaximal glutamate (EC20) added with thallium

Metabotropic glutamate receptor 8 (Rattus norvegicus), sequence (P70579 whole entry, looked up): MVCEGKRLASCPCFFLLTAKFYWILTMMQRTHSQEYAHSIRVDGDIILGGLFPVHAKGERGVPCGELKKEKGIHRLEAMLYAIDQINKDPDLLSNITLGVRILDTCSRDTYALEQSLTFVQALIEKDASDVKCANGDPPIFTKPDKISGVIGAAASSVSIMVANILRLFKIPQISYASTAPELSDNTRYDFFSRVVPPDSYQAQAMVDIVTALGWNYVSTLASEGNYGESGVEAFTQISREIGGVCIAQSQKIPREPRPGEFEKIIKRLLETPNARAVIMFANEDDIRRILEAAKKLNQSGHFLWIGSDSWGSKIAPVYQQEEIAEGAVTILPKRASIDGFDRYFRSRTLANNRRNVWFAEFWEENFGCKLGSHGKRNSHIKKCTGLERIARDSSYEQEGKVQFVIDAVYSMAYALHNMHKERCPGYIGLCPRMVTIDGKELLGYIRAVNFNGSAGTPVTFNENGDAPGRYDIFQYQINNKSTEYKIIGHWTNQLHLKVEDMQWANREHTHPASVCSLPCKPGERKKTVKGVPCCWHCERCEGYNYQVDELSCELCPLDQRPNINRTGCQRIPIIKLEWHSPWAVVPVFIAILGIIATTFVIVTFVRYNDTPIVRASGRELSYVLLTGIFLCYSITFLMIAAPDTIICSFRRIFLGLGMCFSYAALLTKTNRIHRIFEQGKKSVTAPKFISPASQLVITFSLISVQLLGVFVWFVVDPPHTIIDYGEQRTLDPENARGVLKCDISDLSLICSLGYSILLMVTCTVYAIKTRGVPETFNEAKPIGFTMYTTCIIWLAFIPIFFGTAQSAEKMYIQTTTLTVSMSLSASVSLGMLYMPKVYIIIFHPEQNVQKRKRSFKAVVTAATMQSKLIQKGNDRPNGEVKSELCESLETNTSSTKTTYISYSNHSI

| Structure (SMILES) | z-score |
| --- | --- |
| OC(CCN1CCOCC1)(c1ccc(Cl)cc1)C1CCCCC1 (centres undefined) | -0.807 |
| CCCCOC(=O)c1ccc(NC(=O)c2ccccc2OC)cc1 | -0.0471 |
| CC1(C)CC(=O)C2=C(C1)Oc1ncn(CCO)c(=N)c1C2c1ccccc1 (centres undefined) | 0.471 |
| O=C(Cc1ccccc1)Nc1nnc(-c2cccs2)s1 | 0.154 |
| CC(C)(C)NC(=O)C(=O)NNC(=O)c1ccc(C(C)(C)C)cc1 | 5.3 (active) |
| CCC(=O)NCCCCNC(=O)CC | 0.217 |
| Cc1ccc(S(=O)(=O)n2cnc3cc([N+](=O)[O-])ccc32)cc1C | 2.81 |
| CSc1nnc(-c2cc(-c3ccc(C)cc3)nc3ccccc23)o1 | -0.0721 |
| O=C(Cc1ccccc1)Nc1c(C(=O)N2CCCCCC2)cnn1-c1ccccc1 | -0.477 |
| CCc1nnc(NC(=O)CSc2nnc(-c3ccccc3O)n2CC)s1 | -0.195 |
| CCOC(=O)c1sc(C)c(C(=O)NCC(C)(C)CN(C)C)c1N | 0.753 |
| COc1cccc(CNCCSc2nnnn2C)c1OC | 0.709 |
| Cc1cnc(C(=O)Nc2cc(S(=O)(=O)N3CCOCC3)ccc2N2CCN(C)CC2)cn1 | 0.0173 |
| CC1=C(C(=O)N2CCCCC2)C(c2cccs2)C2=C(CCCC2=O)N1 (centres undefined) | 0.187 |
| CCCCn1c(CN(Cc2ccccc2)Cc2ccccc2)nc2c1c(=O)n(C)c(=O)n2C | 3.38 (active) |
| O=C(COC(=O)CCC1CCCC1)Nc1ccc(Cl)cc1F | -0.306 |
| CC(=O)CSc1nc(N)c(C#N)c(-c2cccs2)c1C#N | -0.18 |
| O=C(Nc1nc(=O)c2ccccc2s1)c1ccccc1 | 14.9 (active) |
| CCOc1nc(N(C)C)nc(-n2nnc(C(C)=O)c2C)n1 | -0.22 |
| COc1ccc(NC(=O)COC(=O)CC23CC4CC(CC(C4)C2)C3)c([N+](=O)[O-])c1 | 2.75 |
| CC(=O)Nc1ccc(S(=O)(=O)NCCC(=O)Nc2ccc(C)c(Cl)c2)cc1 | -0.0921 |
| Cc1ccc(OCCCNC2CCCC2)cc1 | -0.0441 |

| Structure (SMILES) | z-score |
| --- | --- |
| C=C(C)CNC(=S)N/N=C1\CCCCc2ccccc21 | 3.15 (active) |
| CCSc1nnc(NC(=O)c2ccc3ccccc3n2)s1 | 11.8 (active) |
| O=C(c1ccccc1F)N1CCN=C1SCc1cccnc1 | 0.643 |
| CCNC(=S)N/N=C/c1cc(C)ccc1C | 2.43 |
| Cc1ccc(-n2c(N)c(C(=O)N3CCN(C)CC3)sc2=S)cc1 | 0.948 |
| O=C(C(=O)N1CCc2ccccc2C1)c1cn(CC(=O)N2CCCCC2)c2ccccc12 | -0.582 |
| CSc1ccccc1NC(=O)Nc1ccc(Cl)cc1 | 6.38 (active) |
| COc1cccc(CNCCc2c[nH]c3ccccc23)c1OCc1ccc(F)cc1 | 2.04 |
| Cc1ccc(Nc2n[nH]c(C)c2[N+](=O)[O-])cc1 | -0.101 |
| CCOc1cc(C(=O)OCC(=O)c2c(N)n(C)c(=O)n(C)c2=O)cc(OCC)c1OCC | -0.112 |
| c1ccc(CCNc2ncnc3c2cnn3-c2ccccc2)cc1 | -1.25 |
| COc1ccccc1N1CCN(C(=O)Cn2c(=O)[nH]c3ccsc3c2=O)CC1 | -0.563 |
| Cc1c(NC(=O)CSc2ccccn2)c(=O)n(-c2ccccc2)n1C | -0.147 |
| COCCOC(=O)C(C#N)c1nc2ccccc2nc1N1CCCC1 (centres undefined) | -0.268 |
| CCCCOC(=O)c1ccc(NC(=S)NC(=O)c2c(Cl)cnn2CC)cc1 | 8.06 (active) |
| CC(NC(=O)C1CCC1)c1ccc(Br)cc1 (centres undefined) | -0.264 |
| Cc1ccc(NC(=S)c2nc3ccccc3[nH]2)c(C)c1 | 6.64 (active) |
| O=C(NCc1ccc(Cl)cc1)C1C2C=CC3(CN(Cc4cccnc4)C(=O)C13)O2 (centres undefined) | 0.82 |
| Cc1ccc(NC(=O)CSc2nccn2Cc2ccccc2)cc1C | -0.465 |
| CCC1CCCCN1C(=O)CSc1nnc(-c2ccco2)o1 (centres undefined) | 11.1 (active) |
| Cc1nc2cc(N3CCCCC3)c(NC(=O)c3ccncc3)cc2c(=O)n1Cc1ccc(Cl)cc1 | -0.37 |
| COc1ccccc1N1CCN(C(CNC(=O)c2ccc3c(c2)OCO3)c2cccnc2)CC1 (centres undefined) | 0.0309 |

| Structure (SMILES) | z-score |
| --- | --- |
| Cc1ccc(NC(=O)COC(=O)/C=C/c2ccco2)cc1S(=O)(=O)N(C)C | 1.23 |
| CC(=O)N1CCC(=NNc2ccc(S(=O)(=O)N3CCOCC3)cc2[N+](=O)[O-])CC1 | 0.476 |
| Cc1ccc(-n2[nH]c(C)c(/C=N/c3ccccn3)c2=O)cc1 | 6.24 (active) |
| CCc1ccc(S(=O)(=O)NCc2cn3c(C)csc3n2)s1 | 0.337 |
| O=C(NC1CCCC1)C(Cc1ccccc1)n1cccc1 (centres undefined) | 0.182 |
| COc1ccc(/C=N/NC(=S)Nc2ccccc2)cc1COc1ccccc1F | -0.0868 |
| CN(C)c1cccc(NC2=CC(=[N+]3CCOCC3)CC(C)(C)C2)c1 | 0.942 |
| COC(=O)C1(S(=O)(=O)c2cc(Br)cc3c2N(C(C)=O)CC3)CC1 | -0.117 |
| O=C1CC(c2ccccc2)Sc2ccccc2N1 (centres undefined) | -0.216 |
| CCCN(CCC)C(=S)NC(=O)c1ccc(-c2ccccc2)cc1 | -0.959 |
| CCOC(=O)COc1ccc(S(=O)(=O)Nc2cccc(SC)c2)cc1 | -0.28 |
| NS(=O)(=O)c1ccc(N2N=C(c3ccccc3)CC2c2cccc(F)c2)cc1 (centres undefined) | 0.17 |
| O=C(NC(=S)Nc1ccccc1N1CCOCC1)c1ccc(-c2cccc(Cl)c2)o1 | 0.758 |
| CCSc1nnc(NC(=O)[C@@H](NC(=O)c2ccccc2)C(C)C)s1 | -0.168 |
| CCC(Oc1ccccc1)C(=O)N1CCN(C(=O)C(CC)Oc2ccccc2)CC1 (centres undefined) | -0.159 |
| COc1cc2[nH]c(=S)n(CCN3CCOCC3)c(=O)c2cc1OC | -0.262 |
| CCN(CC)CCCN1C(=O)c2oc3ccccc3c(=O)c2C1c1cccnc1 (centres undefined) | 0.402 |
| CCCC(=O)Nc1c(-c2ccc(OC)cc2)c(=O)c2ccccc2n1C | -0.253 |
| O=C(c1ccc(Cn2c(=O)[nH]c3ccccc3c2=O)cc1)N1CCN(c2ccc(Cl)cc2)CC1 | -0.127 |
| O=C(COC(=O)c1cc(-c2cccs2)nn1-c1ccccc1)Nc1ccc(Cl)c([N+](=O)[O-])c1 | 0.0111 |
| Cc1cccc(NC(=O)Nc2ccc(C)c(C)c2)n1 | -0.316 |
| COc1ccc(/C(O)=C/C(=O)C(=O)NNC(=O)C(O)(c2ccccc2)c2ccccc2)cc1 | -0.343 |

| Structure (SMILES) | z-score |
| --- | --- |
| O=C(OC1CCCCC1=O)c1cccc(S(=O)(=O)NCc2ccccc2)c1 (centres undefined) | -0.182 |
| O=C1/C(=C/c2ccc(F)cc2)SC(=S)N1Nc1ncc(C(F)(F)F)cc1Cl | 0.426 |
| COc1ccc(Cc2c[nH]c(=O)[nH]c2=O)cc1 | -0.218 |
| Cn1ccnc1C(O)(c1nnc(-c2ccccc2)o1)C(F)(F)F (centres undefined) | -1.19 |
| O=C1CCN(C(=O)Nc2cccc(Cl)c2)N1 | -0.0566 |
| Cc1ccc(S(=O)(=O)N(C)CC(=O)O/N=C(\N)c2ccc([N+](=O)[O-])cc2)cc1 | -0.621 |
| COc1ccc(C(=O)NC(=S)NCCO)cc1Br | 4.72 (active) |
| O=C(NCCN1CCCCC1)c1ccco1 | 0.151 |
| O=C1CC(c2ccncc2)c2cc3c(cc2N1)OCO3 (centres undefined) | 0.106 |
| Cc1noc(C)c1S(=O)(=O)N1CCN(c2ccccc2)CC1 | -0.073 |
| CCCCOC(=O)n1c(=S)oc2cc(Cl)ccc21 | -0.00789 |
| O=C(/C=C/c1cccc2ccccc12)NCCC1=CCCCC1 | -0.101 |
| CCOC(=O)C1CCCN(C(=O)Cn2sc3nc(C)cc(C)c3c2=O)C1 (centres undefined) | 2.2 |
| COc1ccccc1/C=C/C=N/N1CCN(Cc2cccc3ccccc23)CC1 | -0.494 |
| O=C(CSc1nc2c(sc3ccccc32)c(=O)n1CCO)NCC1CCCO1 (centres undefined) | 0.0816 |
| CCOC(=O)c1c(NC(=S)Nc2ccc(C)cc2)sc2c1CCC2 | -0.0357 |
| CCCc1cc(=O)[nH]c(SCC(=O)N(Cc2ccccc2)C(C)C)n1 | -0.715 |
| CCOC(=O)c1ccc(NC(=O)c2cc(OC)c(OC)c(OC)c2Br)cc1 | 0.551 |
| CCOC(=O)C1CCCN(C(=O)c2sc3nc(C)nc(N(CC)CC)c3c2C)C1 (centres undefined) | -0.328 |
| Cc1cccc(N(CC(=O)Nc2ccccc2F)S(C)(=O)=O)c1 | -0.443 |
| CC(C)[C@H](NC(=O)c1ccccc1F)C(=O)Nc1nc2c(s1)CCCC2 | 2.3 |
| O=C(CCNC(=O)Cn1ccc2ccccc2c1=O)NCCN1CCN(c2cccc(Cl)c2)CC1 | -0.463 |

| Structure (SMILES) | z-score |
| --- | --- |
| CC1CCCC(NC(=S)NC(=O)c2cncc(Br)c2)C1C (centres undefined) | 6.76 (active) |
| O=C(CSc1nc2ccccc2c(=O)n1-c1ccc(F)cc1)Nc1ccc(N2CCOCC2)cc1 | -0.000577 |
| COC(=O)c1ccc(/C=N/NC(=O)CC(=O)NC(C)C)cc1 | -0.108 |
| COc1ccc(C2c3c(ncn(CCN4CCOCC4)c3=N)Oc3ccc4ccccc4c32)cc1OC (centres undefined) | 0.922 |
| O=C(NC(=S)N1CCCc2ccccc21)c1ccc(Cl)cc1 | 15.6 (active) |
| CC1CC(C)CN(CCCNC(=O)c2ccc3c(c2)NC(=O)C(N2CCCCC2)S3)C1 (centres undefined) | 2.18 |
| N#Cc1cccc(NC(=O)Nc2cccs2)c1 | 2.55 |
| O=S1(=O)C=C(SCc2ccccc2)Nc2ccccc21 | -0.11 |
| CCc1cc(-c2n[nH]c(=S)n2-c2cccc(C)c2)cs1 | 0.65 |
| CCOc1cc(CNCCSc2nnnn2C)cc(Br)c1OCc1ccccc1F | 0.196 |
| CC1CCCC(NC(=O)Cn2cc3c(n2)CCCCC3)C1C (centres undefined) | 0.237 |
| CCC(Sc1nc2ccc(C)cc2[nH]1)C(=O)O (centres undefined) | 0.179 |
| CCOc1ccc(C(F)(F)F)cc1NC(=O)c1ccc(OC)c([N+](=O)[O-])c1 | 0.372 |
| CCOc1cc(C2NN=C(c3ccc(C)cc3)S2)ccc1O (centres undefined) | 8.33 (active) |
| CCOc1ccc(C2NC(=O)c3n[nH]c(C)c32)cc1 (centres undefined) | 0.931 |
| CCOC(=O)c1c(CSC(=N)N)n(-c2ccc(C)cc2)c2cc(Br)c(OC(C)=O)cc12 | 1.29 |
| O=C(O)CCN1C(=O)/C(=C\c2ccc(-c3nc4ccccc4s3)o2)SC1=S | 2.49 |
| Cc1cccc(-n2c(O)c(/C=N/NC(=O)c3ccccc3Cl)c3ccccc3c2=O)n1 | 5.65 (active) |
| Cc1ccc(C2c3c(oc4ccccc4c3=O)C(=O)N2CCCN2CCOCC2)o1 (centres undefined) | 0.634 |
| CC(C)(Oc1ccc(Cl)cc1)C(=O)N1CCN(c2ccccn2)CC1 | -0.0555 |
| Cn1cccc1Cc1nnc(SCC(=O)Nc2ccc(F)cc2)n1-c1ccc(F)cc1 | -0.84 |
